Measurements as given in PubChem BioAssay (NCATS).
Where “and” joins values, the source holds several entries; their conditions need not be identical. Equal entries are not always repeated. Records with an inconclusive call do not appear. Calls of active or inactive are those of the source. Unless noted, the call rests on the fitted dose curve; in most records, active means well fitted curve in the direction sought with a large enough effect; inconclusive means small, poorly fitted or top-dose-only effect, or another doubt; inactive means no such curve, though single readings can be large; an effect the other way counts as inactive or inconclusive.

Key:
[1] = Cell Viability - Jurkat (AID 426;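 active means dose-dependent loss of cell ATP signal giving a full or clear fitted curve, ranked by lower potency value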; further: potency means the concentration at half of the fitted maximal effect); settings: qHTS
How it was run: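 Seed 5000 Jurkat E6-1 cells/well; add compound; incubate 40 hr at 37 °C; add CellTiter-Glo; wait 20 min at room temperature; read luminescence. Fit concentration-response with Hill equation for AC50.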

[2] = Cell Viability - Hek293 (AID 427;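 active means compounds whose dose-response curve shows a full or clear partial loss of cell viability, called from curve shape rather than a numeric limit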;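 further: potency means the concentration at half of the fitted maximal effect; cells exposed to compound for 40 hours at 37 °C before reading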); settings: qHTS
How it was run: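 HEK293 cells in complete medium were exposed to compound for 40 hr at 37 °C, then cellular ATP was read by CellTiter-Glo luminescence. Data were normalized to DMSO (basal) and 100 uM tamoxifen (100% inhibition), and AC50 came from Hill fits.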

[3] = Cell Viability - HepG2 (AID 433; calls by dose curve;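 further: potency means the concentration at half of the fitted maximal effect; potency for ATP loss meaning cytotoxicity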); settings: qHTS
How it was run: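 Cytotoxicity is scored as loss of intracellular ATP in HepG2 cells exposed to compounds for 40 h. Concentration-response curves, normalized to DMSO and 100 uM tamoxifen, give AC50 values.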

[4] = molecular target: Mitogen-activated protein kinase 10 (Mus musculus) (UniProt Q61831); test: JNK3 AlphaScreen Assay (AID 530; active means well fitted curve in either direction with a large enough effect, not every such curve was filed as active;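 further: kinase came from lysate of stimulated human HepG2 cells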; further: potency means the concentration at half of the fitted maximal effect); settings: JNK3 lysate, c-Jun phosphorylation; series mostly up to 57.1 µM
How it was run: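 Room-temperature AlphaScreen kinase assay; pre-activated HepG2 lysate as JNK3 source, biotin-GST-cJun(1-79) substrate, 10 uM ATP, compound 15 min preincubation.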

[5] = Cellular Toxicity (caspase-3) Jurkat (AID 655); settings: Jurkat caspase-3 activation, luminescence; caspase-3 activation: at 92.2 µM (top of the series), DMSO = 0%, tamoxifen = 100%;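 further: cells exposed to compound for 16 h at 37 °C before reading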; further: potency means the concentration at half of the fitted maximal effect
How it was run: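 Caspase 3/7 activation is scored as increased luminescence in Jurkat cells cultured with compound for 16 hours in complete medium. AC50 values come from Hill fits of qHTS concentration-response data normalized to DMSO and 100 uM tamoxifen controls.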

[6] = Cellular Toxicity (caspase-3) SHSY5Y (AID 657); settings: SH-SY5Y caspase-3 activation; series mostly up to 91.7 µM;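 further: cells exposed to compound for 16 hours at 37 °C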
How it was run: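 Cells plated and incubated 5 h at 37 °C, dosed over a concentration range, incubated 16 h, then given Caspase-Glo 3/7 reagent for 1 h at room temperature before luminescence reading. Staurosporine (10 uM) defined full stimulation.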

[7] = Cellular Toxicity (caspase-3) BJ (AID 658); settings: BJ fibroblasts, luminescence; Potency: caspase-3 activation; series mostly up to 91.7 µM; further: potency means the concentration at half of the fitted maximal effect
How it was run: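 Readout: Caspase-Glo 3/7 luminescence increase in BJ cells after 16 hr treatment at 37 °C. Staurosporine and tamoxifen served as positive controls; AC50 values came from Hill modelling of data normalized to DMSO and 10 uM staurosporine.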

[8] = Cellular Toxicity (caspase-3) MRC-5 (AID 659); settings: MRC-5 cells, luminescence, normalized: DMSO 0%, 10 µM staurosporine 100%; series mostly up to 91.7 µM;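 further: cells exposed to compound for 16 h at 37 °C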
How it was run: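 Concentration-dependent caspase 3/7 activation is measured in human normal lung fibroblasts (MRC-5) following 16-hour treatment. AC50 values come from standard Hill-equation modeling of luminescence normalized to DMSO and 10 uM staurosporine.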

[9] = Cellular Toxicity (caspase-3) SK-N-SH (AID 661); settings: SK-N-SH caspase-3 activation, qHTS; caspase-3 activation: at 91.7 µM (top of the series), DMSO as zero, staurosporine as full
How it was run: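 Caspase 3/7 activation is measured as a luminescence increase from aminoluciferin released by substrate cleavage in SK-N-SH cells after 16 hr compound treatment; values are AC50 from concentration-response curves.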

[10] = Cellular Toxicity (caspase-3) H-4-II-E (AID 663); settings: H-4-II-E rat hepatoma; Potency: caspase-3 activation; caspase-3 activation: at 92.2 µM (top of the series), scaled: DMSO 0%, 100 µM tamoxifen 100%;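 further: cells exposed to compound for 16 hr before readout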
How it was run: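 Apoptosis induction is scored as increased luminescence from caspase 3/7 substrate cleavage in rat hepatoma H-4-II-E cells exposed to compound for 16 hr. Activity is scaled between DMSO and 100 uM tamoxifen.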

[11] = Cell Viability - LYMP1-002 - Assay at 16 hr (AID 948); settings: LYMP1-002 lymphoblastoid cell viability; series mostly up to 92.2 µM;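 further: 0% = DMSO alone and full effect = 92 µM tetraoctylammonium bromide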
How it was run: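 Acute cytotoxicity is scored as a concentration-dependent fall in intracellular ATP in a human lymphoblastoid line (LYMP1-002) after 16 hr compound exposure at 37 C, measured by luciferase luminescence.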

[12] = MultiTox-Fluor Cytotoxicity Assay - LYMP1-002 - Live Cells (AID 955); settings: LYMP1-002 lymphoblastoid live-cell protease fluorescence viability; series mostly up to 46.1 µM; further: potency means the concentration at half of the fitted maximal effect
How it was run: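 Cytotoxicity in the human lymphoblastoid line LYMP1-002 is measured as loss of live-cell protease activity after 16 h treatment in complete culture medium. AC50 is derived from Hill-equation fits of qHTS concentration-response data.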

[13] = MultiTox-Fluor Cytotoxicity Assay - LYMP1-003 - Live Cells (AID 962); settings: LYMP1-003 lymphoblastoid cells, MultiTox-Fluor live-cell protease fluorescence; series mostly up to 92.2 µM;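 further: cells exposed to compound for 16 hours at 37 °C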; further: potency means the concentration at half of the fitted maximal effect
How it was run: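 Cells plated at 2500 per well and incubated 5 hr; compounds added and incubated 16 hr at 37 C; MultiTox-Fluor reagent added for 60 min at room temperature; fluorescence of liberated AFC measured at 405/510 nm.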

[14] = Cell Viability - LYMP2-009 (AID 968); settings: LYMP2-009 lymphoblastoid cell viability; series mostly up to 92.2 µM;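 further: cells exposed to compound for 24 h at 37 °C; nearly all actives have a fitted effect of over 55% in size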; further: potency means the concentration at half of the fitted maximal effect
[15] = Cell Viability - LYMP2-021 (AID 974); settings: LYMP2-021 lymphoblastoid cells viability; series mostly up to 92.2 µM;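 further: compound exposure lasts 24 hours at 37 °C; nearly all actives have a fitted effect of over 55% in size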; further: potency means the concentration at half of the fitted maximal effect; on activity change, negative = cytotoxicity: on the % scale 0 is the no-effect control and ±100 the full control effect
How it was run: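 Concentration-response cytotoxicity in a human lymphoblastoid line: 24 hr treatment at 37 C in complete culture medium, tetraoctylammonium bromide as positive control, luminescent ATP quantitation as viability measure.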

[16] = Cell Viability - LYMP2-007 (AID 979); settings: LYMP2-007 lymphoblastoid cell viability; series mostly up to 92.2 µM;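 further: cells exposed to compound for 24 h before reading; nearly all actives have a fitted effect of over 60% in size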; further: potency means the concentration at half of the fitted maximal effect;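 on activity change, negative = cytotoxicity: 0% = DMSO only and the negative end = 92 µM tetraoctylammonium bromide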
How it was run: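 Acute toxicity is scored as a concentration-dependent fall in intracellular ATP in human lymphoblastoid cells treated 24 hr at 37 C, measured by luciferase luminescence; Hill-equation modelling yields AC50.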

[17] = Cell Viability - LYMP1-002 - Assay at 24 hr (AID 993); settings: LYMP1-002 lymphoblastoid cells viability; series mostly up to 92.2 µM; further: potency means the concentration at half of the fitted maximal effect; on activity change, negative = cytotoxicity: on the % scale 0 is the no-effect control and ±100 the full control effect
How it was run: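 qHTS, LYMP1-002 lymphoblastoid, 24 h cpd, 37 C, CellTiter-Glo ATP luminescence; AC50 via Hill eq.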

[18] = qHTS assay for small molecule agonists of the antioxidant response element (ARE) signaling pathway measured by Nrf2-dependant transcriptional activity - cell viability counter screen (AID 720653; active means well fitted curve in the direction sought with a large enough effect in the repeat runs; an effect the other way counts as inactive or inconclusive; further: on the % scale 0 is the no-effect control and ±100 the full control effect); settings: ARE-bla HepG2 viability, CellTiter-Glo ATP luminescence, 16 h; max response: stronger effect = lower value
How it was run: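 Cytotoxicity counter screen: intracellular ATP quantified by CellTiter-Glo luminescence in the same ARE-bla HepG2 plates, after 16 h compound exposure and a 2 h beta-lactamase substrate step.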

[19] = Cell Viability - NIH 3T3 (AID 541); settings: NIH 3T3 cell viability, qHTS; activity change, negative = cytotoxicity: at 92.2 µM (top of the series); further: nearly all actives have a fitted effect of over 25% in size; further: potency means the concentration at half of the fitted maximal effect;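 on activity change, negative = cytotoxicity: plate controls were DMSO alone for no effect and tamoxifen positive control for full effect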
How it was run: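 AC50 values reflect concentration-dependent loss of intracellular ATP in NIH 3T3 cells after 40 hr treatment in complete culture medium, quantified by luciferase-based luminescence.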

[20] = Cell Viability - H-4-II-E (AID 543); settings: H-4-II-E rat hepatoma viability; series mostly up to 92.2 µM; further: nearly all actives have a fitted effect of over 35% in size; further: potency means the concentration at half of the fitted maximal effect
How it was run: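 Here, cytotoxicity is measured in the rat hepatoma line H-4-II-E as loss of intracellular ATP after 40 hr compound treatment, detected by luciferase luminescence.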

c1ccc2c(c1)-c1cccc3c1c-2cc1ccccc13
active: Potency [4] 2.51 µM [activator]
inactive: Potency [1] > 92 µM | Potency [2] > 92 µM | Potency [3] > 92 µM | Potency [5] | Potency [6] | Potency [7] | outcome [8] | caspase-3 activation [9] 2.25% | caspase-3 activation [10] 11.1% | Potency [11] | Potency [12] | Potency [13] | Potency [14] | Potency [15] | Potency [16] | Potency [17] | max response [18] -12.4% and -4.83%

C=CC(=O)OCCOCCOC(=O)C=C
inactive: Potency [4] | outcome [8] | max response [18] -8.93%
active: Potency [1] 7.5 µM | Potency [2] 27 µM | Potency [19] 3.16 µM | Potency [20] 20 µM | Potency [12] 15.8 µM | Potency [13] 31.6 µM | Potency [14] 20 µM | Potency [15] 15.8 µM | Potency [16] 25.1 µM

CO[C@H]1/C=C/O[C@@]2(C)Oc3c(C)c(O)c4c(O)c(c5c(c4c3C2=O)NC2(CCN(CC(C)C)CC2)N=5)=NC(=O)/C(C)=C\C=C\[C@H](C)[C@H](O)[C@@H](C)[C@@H](O)[C@@H](C)[C@H](OC(C)=O)[C@@H]1C
inactive: Potency [3] > 92 µM | Potency [5] | Potency [6] | Potency [7] | outcome [8] | caspase-3 activation [9] 5.74% | caspase-3 activation [10] 2.28% | Potency [11] | Potency [12] | Potency [13] | Potency [14] | Potency [15] | Potency [16] | Potency [17] | max response [18] -17.5%
active: Potency [19] 20 µM

CC/C(=C(\c1ccccc1)c1ccc(OCCN(C)C)cc1)c1ccc(O)cc1
inactive: Potency [4] | Potency [6] | Potency [11]
active: Potency [1] 40.8 µM | Potency [3] 29.4 µM | activity change, negative = cytotoxicity [19] -141% | Potency [20] 39.8 µM | Potency [5] 31.6 µM | caspase-3 activation [10] 124%

ClC1=C(Cl)C(Cl)(Cl)C(Cl)=C1Cl
inactive: Potency [2] > 92 µM | Potency [4] | Potency [20] | Potency [6] | outcome [8] | caspase-3 activation [10] 4.97% | Potency [11] | Potency [12] | Potency [13] | Potency [17]
active: Potency [1] 1.88 µM | Potency [3] 22.6 µM | activity change, negative = cytotoxicity [19] -125% | Potency [5] 0.316 µM | Potency [7] 3.98 µM

Cc1cc(Nc2ccc(O)cc2)ccc1N
inactive: Potency [6] | Potency [7] | outcome [8] | caspase-3 activation [9] 12.7% | caspase-3 activation [10] 20.7% | Potency [11] | Potency [12] | Potency [13] | Potency [17]
active: Potency [1] 7.82 µM | Potency [2] 52.8 µM | activity change, negative = cytotoxicity [19] -158% | Potency [20] 39.8 µM | Potency [14] 50.1 µM | Potency [15] 50.1 µM | Potency [16] 31.6 µM

CNc1ccc(O)cc1
active: Potency [1] 2.14 µM | Potency [2] 40.8 µM | Potency [3] 59.6 µM | Potency [19] 25.1 µM | Potency [20] 20 µM | Potency [12] 12.6 µM | Potency [13] 31.6 µM | Potency [14] 6.31 µM | Potency [15] 3.98 µM | Potency [16] 6.31 µM | Potency [17] 15.8 µM
inactive: Potency [4] | Potency [6] | Potency [7] | outcome [8] | caspase-3 activation [9] -7.58% | caspase-3 activation [10] -5.23% | max response [18] -24.5%

COc1cc2c(c(OC)c1OC)-c1ccc(OC)c(=O)cc1[C@H](NC(C)=O)CC2
inactive: Potency [4]

c1ccc2c(c1)ccc1cc3c(ccc4ccccc43)cc12
inactive: Potency [1] > 92 µM | Potency [2] > 92 µM | Potency [3] > 92 µM | Potency [19] | Potency [20] | Potency [5] | Potency [6] | Potency [7] | outcome [8] | caspase-3 activation [9] -0.556% | caspase-3 activation [10] -1.53% | Potency [11] | Potency [12] | Potency [13] | Potency [14] | Potency [15] | Potency [16] | Potency [17] | max response [18] -11.9%
